Source: PubChem (Broad Institute)
T cruzi growth-1: T. cruzi proliferation inhibition | T. cruzi beta-gal in NIH3T3, GalScreen luminescence, 90 h | inhibition, % at 8.34 µM | actives 5.9% (n = 77,000);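 active means mean inhibition above about 93%, with at least 55% of replicates each passing it, limit read from the data, passing the limit was not always enough; inconclusive means only one of those two conditions holds; inactive means neither condition holds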
C diff growth: inhibitors of Clostridium difficile growth; growth activity, negative = inhibition, % at 16 µg/mL (by protocol); AID 1259249; actives 0.25% (n = 86,000); Clostridium difficile clinical isolate growth, OD600, 24 h; active compounds read low;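 active means mean growth activity at or below -80% and every replicate also at or below -80%; inconclusive means mean at or below -80% but some replicate above -80%; inactive means mean growth activity above -80%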
Pf Dd2 inh: P. falciparum Dd2 growth inhibition; SYBR Green, 72 h; active compounds read low; activity change, % at 10 µM; actives 2.3% (n = 94,000); AID 1159554; in the data active means activity change below about -80%; inconclusive means no clear call, values can overlap the other calls
T cruzi growth-2: inhibitors of T. cruzi proliferation. shares compounds with T cruzi growth-1. AID 651739. T. cruzi beta-gal in NIH3T3, GalScreen luminescence, 90 h. inhibition, % at 8.35 µM. actives 72% (n = 5,600);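 active means mean replicate inhibition above about 95% and at least 55% of replicates individually reaching it, limit read from the data; inconclusive means only one of the two criteria is met; inactive means neither criterion is met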
T cruzi growth-3: blocks T. cruzi growth in NIH3T3 host cells; shares compounds with T cruzi growth-1; T. cruzi beta-gal in NIH3T3, GalScreen luminescence, 90 h; inhibition, % at 2.09 µM; actives 21% (n = 5,600); AID 651740;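 active means mean inhibition above about 95%, with at least 55% of replicates also reaching it, limit read from the data; inconclusive means meets just one of the two conditions; inactive means meets neither condition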
NIH3T3 tox: cytotoxicity in mouse NIH/3T3 fibroblasts | AID 651742 | NIH/3T3 viability, CellTiter-Glo ATP luminescence, 90 h | shares compounds with T cruzi growth-1 | actives 14% (n = 5,600) | cytotoxicity (signal decrease), % at 8.35 µM;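 active means mean signal decrease across replicates above about 35% based on untreated-well scatter, with enough replicates individually passing, limit read from the data; inconclusive means no rule stated though some were filed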
3T3 cytotox 2: kills mouse NIH/3T3 fibroblasts; shares compounds with T cruzi growth-1; actives 56% (n = 5,600); NIH/3T3 viability, CellTiter-Glo ATP luminescence, 90 h; inhibition, % at 24.9 µM;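 active means mean loss of cell viability signal at or above a set limit, and enough replicates individually reaching it; inconclusive means meets only the mean limit or only the replicate share; inactive means meets neither condition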
Large screens that a line does not name were inactive (follow-up assays come after a bar, where shown); ! = not active in a repeat. An excerpt weighted towards active compounds, which were near 6.8% of everything screened.

CC(C)CC#Cc1ccc2c(c1)O[C@H](CN(C)C(=O)Nc1ccccc1)[C@@H](C)CN([C@H](C)CO)S2(=O)=O	T cruzi growth-1 116.9! | T cruzi growth-2 107.1 | T cruzi growth-3 inactive | NIH3T3 tox inactive | 3T3 cytotox 2 inconclusive
CC(C)CC#Cc1ccc([C@H]2[C@H](CO)N3C(=O)CN(C(=O)c4cnccn4)C[C@@H]23)cc1	none (no result: T cruzi growth-1)
C[C@H](CO)N1C[C@H](C)[C@H](CN(C)Cc2ccccc2)Oc2ccc(NC(=O)CCN3CCOCC3)cc2C1=O	none
COc1ccc(CN(C)C[C@H]2OCCCC[C@@H](C)Oc3ccc(NS(=O)(=O)c4ccc(OC)cc4)cc3C(=O)N([C@H](C)CO)C[C@@H]2C)cc1	none
OC[C@H]1[C@H](c2ccc(C#Cc3ccccc3F)cc2)[C@H]2CN(Cc3cncnc3)CCCCN21	T cruzi growth-1 101 | T cruzi growth-2 108 | T cruzi growth-3 inactive | NIH3T3 tox 40 | 3T3 cytotox 2 103
C[C@@H]1CN([C@H](C)CO)C(=O)c2cccc(NC(=O)C3CCOCC3)c2O[C@@H]1CN(C)S(=O)(=O)c1ccc(Cl)cc1	none
C[C@H](CO)N1C[C@H](C)[C@H](CN(C)S(C)(=O)=O)Oc2c(NC(=O)CCCCCC(=O)Nc3ccccc3N)cccc2C1=O	none (no result: T cruzi growth-1)
O=C(NC1CCCC1)N1CCCCN2[C@H](CO)[C@@H](c3ccc(/C=C/c4ccccc4)cc3)[C@H]2C1	none
Cc1ccccc1S(=O)(=O)N1CCCCN2[C@H](CO)[C@H](c3ccc(-c4cccc(F)c4)cc3)[C@H]2C1	none
Cc1ccc(S(=O)(=O)N(C)C[C@H]2Oc3c(cccc3N(C)C)C(=O)N([C@H](C)CO)C[C@H]2C)cc1	none
C[C@@H]1CN([C@H](C)CO)S(=O)(=O)c2ccc(-c3ccc(F)cc3)cc2O[C@@H]1CN(C)C(=O)Nc1ccccc1F	T cruzi growth-1 110.4 | T cruzi growth-2 109.9 | T cruzi growth-3 inactive | NIH3T3 tox inactive | 3T3 cytotox 2 37.4
C[C@@H]1CN([C@H](C)CO)C(=O)c2cccc(NC(=O)c3nc4ccccc4s3)c2O[C@H]1CN(C)Cc1ccc(C(=O)O)cc1	none
O=C(CN1CCOCC1)N1[C@@H]2CNc3ccccc3[C@@H]2[C@@H]1CO	none
COc1ccc2c3c([nH]c2c1)[C@H](CO)N(Cc1cccc(F)c1)CC31CN(C(C)=O)C1	none (no result: T cruzi growth-1)
CCC(=O)N1C[C@H](C)[C@@H](OC)CN(C)C(=O)c2ccc(NC(=O)COC)cc2OC[C@H]1C	none (no result: C diff growth)
C[C@@H]1CN([C@@H](C)CO)C(=O)c2cc(NC(=O)Nc3ccc(C(F)(F)F)cc3)ccc2O[C@H]1CN(C)Cc1ccc(-c2ccccc2)cc1	T cruzi growth-1 104 | T cruzi growth-2 102 | T cruzi growth-3 inactive | NIH3T3 tox inactive | 3T3 cytotox 2 105
CN1c2ccc(-c3ccccc3)cc2[C@@H]2[C@@H](CCN2C(=O)c2ccccn2)[C@H]1CO	T cruzi growth-1 104.7 | T cruzi growth-2 102.3 | T cruzi growth-3 inactive | NIH3T3 tox inactive | 3T3 cytotox 2 inactive
O=C(C[C@H]1C[C@@H]2c3cc(NC(=O)C4CCOCC4)ccc3O[C@@H]2[C@@H](CO)O1)NCc1ccc2c(c1)OCO2	none (no result: C diff growth)
C[C@H](CO)N1C[C@H](C)[C@@H](CN(C)Cc2ccccn2)Oc2ncc(-c3ccc(C#N)cc3)cc2C1=O	none
C[C@@H]1CN([C@@H](C)CO)S(=O)(=O)c2ccc(C#CC3CC3)cc2O[C@@H]1CN(C)C(=O)Cc1ccncc1	none
C[C@@H]1CN([C@@H](C)CO)S(=O)(=O)c2ccc(C#Cc3ccccc3F)cc2O[C@@H]1CN(C)C(=O)c1ccc2c(c1)OCO2	none (no result: T cruzi growth-1)
CNC[C@@H]1Oc2cc(C#CCC3CCCC3)ccc2S(=O)(=O)N([C@@H](C)CO)C[C@H]1C	T cruzi growth-1 inconclusive | T cruzi growth-2 100.6 | T cruzi growth-3 inactive | NIH3T3 tox inconclusive | 3T3 cytotox 2 104.6
C[C@H]1CN([C@@H](C)CO)C(=O)c2c(c3ccccc3n2C)-c2ccccc2CO[C@@H]1CN(C)C(=O)Nc1ccc(F)cc1	none
COc1ccc(C#Cc2ccc3c(c2)O[C@@H](CN(C)C(=O)c2ccccn2)[C@@H](C)CN([C@@H](C)CO)S3(=O)=O)cc1	none (no result: T cruzi growth-1)
O=C(C[C@@H]1C=C[C@@H](NC(=O)Nc2cc(F)ccc2F)[C@@H](CO)O1)Nc1ccccc1	none (no result: C diff growth)
C[C@@H]1CCCCO[C@H](CN(C)Cc2ccncc2)[C@@H](C)CN([C@H](C)CO)C(=O)c2cc(NC(=O)CCC(F)(F)F)ccc2O1	none
C[C@H]1CN([C@@H](C)CO)C(=O)c2cccc(NC(=O)Nc3ccccc3)c2O[C@@H]1CN(C)Cc1ccncc1	none
CCCNC(=O)N(C)C[C@H]1Oc2cc(C#Cc3cccc(F)c3)ccc2S(=O)(=O)N([C@H](C)CO)C[C@H]1C	T cruzi growth-1 125 | T cruzi growth-2 106 | T cruzi growth-3 inactive | NIH3T3 tox inactive | 3T3 cytotox 2 66
C[C@H](CO)N1C[C@H](C)[C@H](CN(C)S(=O)(=O)c2cccc(F)c2)Oc2ncc(C#CC3CCCC3)cc2C1=O	none
C[C@H]1CN([C@@H](C)CO)S(=O)(=O)c2ccc(C#CC3CCCC3)cc2O[C@H]1CN(C)Cc1cccnc1	T cruzi growth-1 116.6 | T cruzi growth-2 102.7 | T cruzi growth-3 inactive | NIH3T3 tox inactive | 3T3 cytotox 2 104.3
COc1cccc(-c2ccc3c(c2)O[C@@H](CN(C)Cc2cccnc2)[C@H](C)CN([C@@H](C)CO)S3(=O)=O)c1	T cruzi growth-1 112 | T cruzi growth-2 inactive | T cruzi growth-3 104 | NIH3T3 tox 48 | 3T3 cytotox 2 88
Cc1cc(C(=O)Nc2cccc3c2O[C@H](CN(C)Cc2ccc(C(=O)O)cc2)[C@H](C)CN([C@@H](C)CO)C3=O)n(C)n1	none (no result: T cruzi growth-1)
COc1ccc(S(=O)(=O)Nc2ccc3c(c2)C(=O)N([C@@H](C)CO)C[C@H](C)[C@H](CN(C)Cc2ccc4c(c2)OCO4)OCCCC[C@@H](C)O3)cc1	none
COc1cccc(-c2ccc([C@H]3[C@H](CO)N4CCCCN(C(=O)c5ccc6c(c5)OCO6)C[C@@H]34)cc2)c1	T cruzi growth-1 109.4 | T cruzi growth-2 101.5 | T cruzi growth-3 inactive | NIH3T3 tox 39.8 | 3T3 cytotox 2 72.4
Cc1cccc(-c2ccc([C@@H]3[C@H](CO)N4CCCCN(C(=O)c5cccnc5)C[C@@H]34)cc2)c1	T cruzi growth-1 105 | T cruzi growth-2 inactive | T cruzi growth-3 inactive | NIH3T3 tox inactive | 3T3 cytotox 2 36
CCCC#Cc1ccc2c(c1)O[C@@H](CN(C)C(=O)c1ccccc1)[C@H](C)CN([C@@H](C)CO)S2(=O)=O	T cruzi growth-1 96 | T cruzi growth-2 102 | T cruzi growth-3 inactive | NIH3T3 tox inactive | 3T3 cytotox 2 62
COc1ccccc1-c1ccc2c(c1)O[C@H](CN(C)S(=O)(=O)c1ccccc1)[C@@H](C)CN([C@@H](C)CO)S2(=O)=O	T cruzi growth-1 92.9 | T cruzi growth-2 95.1 | T cruzi growth-3 inactive | NIH3T3 tox 35.8 | 3T3 cytotox 2 46.5
C[C@@H]1CN([C@H](C)CO)S(=O)(=O)c2ccc(-c3ccncc3)cc2O[C@H]1CN(C)C(=O)Nc1ccc(F)cc1	T cruzi growth-1 101 | T cruzi growth-2 inactive | T cruzi growth-3 inactive | NIH3T3 tox inactive | 3T3 cytotox 2 75
C[C@H](CO)N1C[C@H](C)[C@@H](CN(C)C(=O)Nc2ccccc2)OCc2ccccc2-c2c(n(C)c3ccccc23)C1=O	none (no result: C diff growth)
CCCC#Cc1ccc2c(c1)O[C@H](CN(C)C(=O)c1ccccc1)[C@H](C)CN([C@H](C)CO)S2(=O)=O	T cruzi growth-1 98 | T cruzi growth-2 107 | T cruzi growth-3 inactive | NIH3T3 tox inactive | 3T3 cytotox 2 58
